From PubChem BioAssay (NCATS)
Inconclusive results are not listed. Calls of active or inactive are those of the source. Unless noted, calls follow the shape of the dose curve; as a rule, active = well fitted curve in either direction with a large enough effect (not every such curve was filed as active); inconclusive = small, poorly fitted or top-dose-only effect, or another doubt; inactive = flat fitted curve, though single readings scatter.

Legend:
[1] = target: Lysosomal acid glucosylceramidase (Homo sapiens) (UniProt P04062); test: Glucocerebrosidase-p2 (AID 348; in the data active = potency below about 10 µM; also: potency is read from the fitted curve at half-maximal effect); conditions: purified GBA, blue fluorogenic substrate, 40 min
Procedure, shortened: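 Compounds titrated from 0.6 nM upwards against 0.2 nM enzyme in pH 5.9 citric acid/KH2PO4, taurocholate, tween-20; blue fluorogenic substrate 80 uM, 40 min room temperature, stopped and read Ex 365/Em 440 for AC50.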

[2] = AP1 Signaling Pathway (AID 357); conditions: ME-180 AP-1-bla reporter, EGF-induced, beta-lactamase ratio, 5 h; at 7.69 µM (top of the series) unless noted; also: % is scaled to controls: 0 for no effect and ±100 for the full control effect
Procedure, shortened: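 ME-180 cells with beta-lactamase reporter under AP-1 response element, stimulated with EC50 EGF; compounds tested in titration series, 5 h at 37 °C. CCF4 substrate added 2.5 h at room temperature; 460/530 nm emission ratio gave %activity and AC50.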

[3] = Stat Signaling Pathway (AID 446); conditions: ME-180 SIE beta-lactamase reporter, IL-6 stimulated, 5 h; at 7.69 µM (top of the series) unless noted;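 also: ME-180 cervical cancer cells given 40 pM IL-6 alongside compound; SIE-controlled beta-lactamase reporter measured as 460/530 nm FRET emission ratio; % is scaled to controls: 0 for no effect and ±100 for the full control effect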
Procedure, shortened: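 ME-180 SIE-bla cells; overnight plating; cpd + IL-6 40 pM, 5 h, 37 C; LiveBLAzer 2.5 h RT; 460/530 nm emission ratio. Normalized to 300 pM IL-6 and 125 nM JAK inhibitor controls.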

[4] = target: Glucocorticoid receptor (Homo sapiens) (UniProt P04150); test: GR-GFP Redistribution (AID 450;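 active = compounds whose dose series gives a full or clear partial fitted curve of increased nuclear translocation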; also: potency is read from the fitted curve at half-maximal effect); conditions: U2OS GR-GFP nuclear translocation, laser cytometry, 2 h
[5] = target: Glucocorticoid receptor (Homo sapiens) (UniProt P04150); test: GR-EFC Redistribution (AID 451; calls by dose curve; also: potency is read from the fitted curve at half-maximal effect); conditions: CHO-K1 GR-EFC translocation, beta-gal luminescence, 2 h
Procedure, shortened: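 CHO-K1 cells expressing nuclear EA and GR-ED fragments of b-gal; compounds titrated up to 46 uM final, 2 h at 37 C. GR nuclear translocation read as complemented b-gal luminescence after 1 h RT detection.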

[6] = target: Mitogen-activated protein kinase 10 (Mus musculus) (UniProt Q61831); test: JNK3 AlphaScreen Assay (AID 530); conditions: JNK3 lysate, c-Jun phosphorylation; series mostly up to 57.1 µM;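 also: kinase came from lysate of stimulated human HepG2 cells; signal reports phosphorylation of biotinylated GST-cJun 1-79 at Ser73 with 10 µM ATP; % is scaled to controls: 0 for no effect and ±100 for the full control effect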
Procedure, shortened: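 Pre-activated (IL-1β/TNFα) JNK3 in HepG2 lysates phosphorylates biotin-GST-cJun(1-79), 10 uM ATP; anti-phospho-cJun(Ser73) AlphaScreen read at room temperature, pH 7.6 Tris buffer. Compounds pre-incubated 15 min as titrations.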

[7] = Confirmation and Secondary Assay for Modulators of Hemoglobin Beta Chain Splicing at IVS2 654 locus (AID 910; active = well fitted curve in the direction sought with a large enough effect; an effect the other way counts as inactive or inconclusive;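 also: HeLa cells stably carrying EGFP split by mutant beta-globin IVS2-654 intron; % of control where 0% means no effect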); conditions: HeLa EGFP-654 splicing reporter, GFP fluorescence, 48 h; series mostly up to 38.3 µM
Procedure, shortened: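 HeLa cells stably expressing EGFP interrupted by β-globin IVS2-654 intron, seeded overnight in Opti-MEM/2% FCS, then treated 2 days at 37 °C. Restored splicing read as total peak GFP intensity per well by laser scanning cytometry (488 nm excitation, 500–520 nm emission); 500 nM antisense PNA as control.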

[8] = Confirmation and Secondary Assay for Modulators of Hemoglobin Beta Chain Splicing at IVS2 705 locus (AID 930; active = well fitted curve in the direction sought with a large enough effect; an effect the other way counts as inactive or inconclusive;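 also: HeLa cells stably expressing the EGFP-705 splicing reporter; GFP fluorescence per well restored by corrected splicing of the IVS2-705 intron in EGFP; % of control where 0% means no effect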); conditions: HeLa EGFP-705 splicing reporter, GFP fluorescence, 48 h; series mostly up to 38.3 µM
Procedure, shortened: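 HeLa cells stably carrying EGFP interrupted by mutant beta-globin intron 2 (IVS2-705) treated 2 days at 37C with compound; 500 nM antisense PNA as control. Correct splicing read as total peak GFP intensity per well by laser-scanning cytometry.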

[9] = qHTS Assay for Lipid Storage Modulators (AID 1519; calls by dose curve); conditions: Drosophila S3 cells, BODIPY lipid droplet/cell ratio, laser cytometry, cells loaded with oleic acid; for activity change, negative = inhibition: at 57.5 µM (top of the series)
Procedure, shortened: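 Cells seeded at 5,000 per well were treated with compounds over a concentration series and loaded with oleic acid (400 uM, as added). Lipid droplet fluorescence (488 nm excitation, 500-530 nm channel) was read by laser-scanning cytometry and normalized to 20 uM Triacsin C.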

[10] = target: Ubiquitin carboxyl-terminal hydrolase 1 (Homo sapiens) (UniProt O94782); test: Inhibitors of USP1/UAF1: Pilot qHTS (AID 504865; active = well fitted curve in the direction sought with a large enough effect; an effect the other way counts as inactive or inconclusive;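 also: rhodamine fluorescence freed from ubiquitin-rhodamine substrate followed over time; top concentration of the series differs between compounds; % is scaled to controls: 0 for no effect and ±100 for the full control effect; nearly all actives have a fitted effect of over 35% in size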); conditions: purified USP1/UAF1, Ub-rhodamine cleavage fluorescence; series mostly up to 54.9 µM
Procedure, shortened: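 USP1/UAF1 complex at 1 nM preincubated 15 min at room temperature with compound, then Ub-Rho substrate added at 150 nM final. Fluorescence (480/540 nm) read kinetically in 50 mM HEPES pH 7.8, 0.5 mM EDTA, 1 mM TCEP, 0.1 mg/ml BSA, 0.01% Tween-20.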

[11] = NFAT Signaling Pathway (AID 444); conditions: Jurkat NFAT-bla M1, carbachol, beta-lactamase ratio, 5 h; at 7.69 µM (top of the series) unless noted;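 also: carbachol stimulus at about its EC50 of 1 µM final; % is scaled to controls: 0 for no effect and ±100 for the full control effect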
Procedure, shortened: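 Jurkat cells with NFAT-driven β-lactamase reporter and co-expressed M1 receptor, stimulated with carbachol (final 1 uM, ~EC50), compound titration, 5 h at 37 °C. CCF4 loaded 1 h at RT; 460/530 nm ratio gave %activity and AC50.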

[12] = target: 3',5'-cyclic-AMP phosphodiesterase 4B (Homo sapiens) (UniProt Q07343); test: qHTS Assay for Inhibitors of PDE-IV (AID 607; active = well fitted activation curve with a large enough effect in the main read-out, with a control signal flat, not every such curve was filed as active; also: % of control where 0% means no effect); conditions: HEK293 ACTOne CNG channel cells, membrane potential fluorescence; series mostly up to 22.9 µM
Procedure, shortened: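 ACTOne HEK293 cells carry a modified cAMP-gated CNG channel and express endogenous PDE4; plated 1000 cells/well, compounds up to 22.9 uM final. Membrane-potential dye fluorescence (ex 535/em 590) was read; parental cells received 10 uM forskolin + 100 uM RO 20-1724.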

[13] = measured here: cell count channel max response
[14] = measured here: lipid channel max response

Chain of Ubiquitin carboxyl-terminal hydrolase 1 (Homo sapiens) (O94782 whole entry, looked up): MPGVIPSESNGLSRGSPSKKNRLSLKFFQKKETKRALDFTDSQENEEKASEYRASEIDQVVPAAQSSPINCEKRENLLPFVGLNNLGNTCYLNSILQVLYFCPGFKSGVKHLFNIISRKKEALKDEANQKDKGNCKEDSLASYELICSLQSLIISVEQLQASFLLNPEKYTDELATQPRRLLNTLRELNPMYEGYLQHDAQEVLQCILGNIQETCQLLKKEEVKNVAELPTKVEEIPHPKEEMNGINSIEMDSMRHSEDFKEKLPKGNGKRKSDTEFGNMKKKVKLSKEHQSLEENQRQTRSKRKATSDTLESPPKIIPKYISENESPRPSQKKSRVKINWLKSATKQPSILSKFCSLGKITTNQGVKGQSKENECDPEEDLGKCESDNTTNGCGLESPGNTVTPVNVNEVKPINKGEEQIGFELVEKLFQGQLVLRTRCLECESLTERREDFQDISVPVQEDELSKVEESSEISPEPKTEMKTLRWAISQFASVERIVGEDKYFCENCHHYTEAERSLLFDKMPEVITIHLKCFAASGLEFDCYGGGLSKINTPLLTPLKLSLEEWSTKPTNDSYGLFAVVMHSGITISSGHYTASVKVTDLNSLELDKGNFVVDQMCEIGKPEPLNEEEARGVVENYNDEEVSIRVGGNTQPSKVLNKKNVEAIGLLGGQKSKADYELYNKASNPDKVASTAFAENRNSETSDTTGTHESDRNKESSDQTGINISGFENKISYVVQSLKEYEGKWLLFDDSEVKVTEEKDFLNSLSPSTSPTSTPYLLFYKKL
Chain of Glucocorticoid receptor (Homo sapiens) (P04150 whole entry, looked up, the tested form may be a part): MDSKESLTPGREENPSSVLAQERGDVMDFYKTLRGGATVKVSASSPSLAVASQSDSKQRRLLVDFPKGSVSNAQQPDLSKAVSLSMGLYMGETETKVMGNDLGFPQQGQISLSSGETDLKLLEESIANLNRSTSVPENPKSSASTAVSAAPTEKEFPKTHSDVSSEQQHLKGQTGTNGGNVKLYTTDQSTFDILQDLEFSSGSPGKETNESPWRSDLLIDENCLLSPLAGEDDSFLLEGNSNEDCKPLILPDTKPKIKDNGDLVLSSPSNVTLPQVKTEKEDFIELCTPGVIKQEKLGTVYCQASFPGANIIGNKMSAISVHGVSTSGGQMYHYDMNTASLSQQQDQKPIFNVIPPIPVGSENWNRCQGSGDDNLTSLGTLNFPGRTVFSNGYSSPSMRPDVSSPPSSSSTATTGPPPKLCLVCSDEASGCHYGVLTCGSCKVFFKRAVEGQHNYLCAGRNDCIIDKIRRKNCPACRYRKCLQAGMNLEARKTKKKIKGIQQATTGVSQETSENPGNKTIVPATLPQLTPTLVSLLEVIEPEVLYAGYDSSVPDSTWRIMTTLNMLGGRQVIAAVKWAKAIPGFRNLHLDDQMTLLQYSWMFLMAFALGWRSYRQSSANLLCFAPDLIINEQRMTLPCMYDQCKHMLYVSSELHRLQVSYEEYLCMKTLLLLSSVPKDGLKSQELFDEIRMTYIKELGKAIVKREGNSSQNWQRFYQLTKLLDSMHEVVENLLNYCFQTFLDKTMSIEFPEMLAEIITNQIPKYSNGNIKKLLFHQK
Chain of Lysosomal acid glucosylceramidase (Homo sapiens) (P04062 whole entry, looked up): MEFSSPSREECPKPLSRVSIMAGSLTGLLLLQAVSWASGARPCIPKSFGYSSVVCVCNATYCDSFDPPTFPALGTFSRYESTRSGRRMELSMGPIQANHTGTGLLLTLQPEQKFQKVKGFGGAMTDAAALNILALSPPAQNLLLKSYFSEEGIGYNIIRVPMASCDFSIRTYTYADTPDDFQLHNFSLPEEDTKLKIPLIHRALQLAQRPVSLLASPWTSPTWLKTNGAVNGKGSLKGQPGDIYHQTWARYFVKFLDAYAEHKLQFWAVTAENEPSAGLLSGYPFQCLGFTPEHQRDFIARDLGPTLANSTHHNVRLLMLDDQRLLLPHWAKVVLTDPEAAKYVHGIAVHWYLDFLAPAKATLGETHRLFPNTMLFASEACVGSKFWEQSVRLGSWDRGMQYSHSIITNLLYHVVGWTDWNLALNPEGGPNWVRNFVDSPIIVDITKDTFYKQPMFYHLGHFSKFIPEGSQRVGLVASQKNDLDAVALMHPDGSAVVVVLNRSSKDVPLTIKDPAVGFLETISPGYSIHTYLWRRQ
Chain of 3',5'-cyclic-AMP phosphodiesterase 4B (Homo sapiens) (Q07343 whole entry, looked up): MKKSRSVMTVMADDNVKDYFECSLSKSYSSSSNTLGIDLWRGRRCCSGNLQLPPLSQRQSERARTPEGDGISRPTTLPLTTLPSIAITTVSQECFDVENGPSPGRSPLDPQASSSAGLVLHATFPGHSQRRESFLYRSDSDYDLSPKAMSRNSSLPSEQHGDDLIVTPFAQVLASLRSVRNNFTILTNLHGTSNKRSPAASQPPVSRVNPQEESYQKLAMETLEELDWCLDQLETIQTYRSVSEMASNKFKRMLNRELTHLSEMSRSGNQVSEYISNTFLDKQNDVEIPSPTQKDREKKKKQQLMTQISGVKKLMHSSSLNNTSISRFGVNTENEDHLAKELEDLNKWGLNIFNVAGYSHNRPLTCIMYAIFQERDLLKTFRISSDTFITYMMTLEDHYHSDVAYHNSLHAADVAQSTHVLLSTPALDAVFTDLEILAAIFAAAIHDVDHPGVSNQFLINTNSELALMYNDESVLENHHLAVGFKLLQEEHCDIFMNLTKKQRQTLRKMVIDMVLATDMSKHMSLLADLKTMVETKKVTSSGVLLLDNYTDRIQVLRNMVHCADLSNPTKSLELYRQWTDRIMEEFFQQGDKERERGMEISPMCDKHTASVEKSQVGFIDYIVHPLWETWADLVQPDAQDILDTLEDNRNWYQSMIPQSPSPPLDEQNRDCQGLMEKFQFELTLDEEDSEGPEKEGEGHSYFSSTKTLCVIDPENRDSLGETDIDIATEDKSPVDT

CN1CCN(c2ccnc(-c3ccccc3C(F)(F)F)n2)CC1
inactive: Potency [1] > 11.4 µM | activity change, negative = inhibition [2] 8.46% | activity, negative = inhibition [3] 3.89% | Potency [4] > 46 µM | Potency [5] > 46 µM | Potency [6] | Potency [7] | outcome [8] | activity change, negative = inhibition [9] 3.24% | Potency [10]
-14.8%: max response [9, 14]
-19.5%: max response [9, 13]

Cc1noc(C)c1-c1nccc(N2CCNCC2)n1
inactive: Potency [1] > 11.4 µM | activity change, negative = inhibition [2] 14.5% | activity change, negative = inhibition [11] -5.44% | activity, negative = inhibition [3] -0.568% | Potency [4] > 46 µM | Potency [5] > 46 µM | Potency [6] | Potency [12] | outcome [8] | activity change, negative = inhibition [9] 6.06% | Potency [10]
6.93%: max response [9, 13]
14.7%: max response [9, 14]

CN1CCN(c2nc(-c3cccc(NS(C)(=O)=O)c3)nc3ccccc23)CC1
inactive: Potency [1] > 11.4 µM | activity change, negative = inhibition [2] 2.06% | activity change, negative = inhibition [11] 7.49% | activity, negative = inhibition [3] -8.68% | Potency [4] > 46 µM | Potency [5] > 46 µM | Potency [6] | Potency [7] | outcome [8] | activity change, negative = inhibition [9] 4.29% | Potency [10]
8.93%: max response [9, 14]
7.68%: max response [9, 13]
